Results on 16 compounds are retold here after PubChem BioAssay (EPA / NIEHS).

Assay [1] has as its target human Vitamin D Receptor (VDR), VDR (gene 7421) (UniProt P11473). As to the kind of experiment: ATG_VDR_TRANS: Attagene TRANS-FACTORIAL HepG2 Assay for human Vitamin D Receptor (VDR) (AID 2283022; active means hit-call score of the fitted dose curve at least 0.9, where 1 is the maximum). A digest of the protocol:
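HepG2 cells were transiently transfected with GAL4-UAS reporter units and a chimeric VDR-Gal4 construct, then dosed for 24 hours. Reporter mRNA was quantified by RT-PCR, fluorescent labeling, HpaI digestion and capillary electrophoresis; gain of signal analysed vs DMSO.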

Assay [2] in a line: BSK_3C_SRB: Viability Assessment in the BioMAP Diversity Plus: 3C Assay (AID 2283023).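 Further: fitted both ways against DMSO so a hit may be signal rise or drop.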 To be noted: primary human endothelial cells (HUVEC). A digest of the protocol: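 Human umbilical vein endothelial cells in the 3C system, treated 24 h. Total protein measured by 0.1% sulforhodamine B staining after 10% TCA fixation, read at 560 nm; bidirectional fit versus DMSO.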
Read-out in assay [3]: Matrix Metallopeptidase 1 (MMP1), MMP1 (gene 4312)
In words: BSK_BE3C_MMP1: BioMAP Diversity Plus: BE3C Assay for Matrix Metallopeptidase 1 (MMP1) Biomarker Activity (AID 2283024). The conditions noted are these: primary human bronchial epithelial cells; actives raise or lower the signal. A digest of the protocol: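 Human primary bronchial epithelial cells (BE3C system) dosed for 24 h; MMP-1 quantified by ELISA. Bidirectional fit against DMSO; cytotoxicity tracked in parallel cultures by SRB total-protein staining.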

Assay [4] can be described thus: BSK_3C_Vis: BioMAP Diversity Plus: 3C Assay for Morphology Visualization (AID 2283025).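 Further: fitted both ways so gain or loss versus DMSO counts.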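 On AC50: light microscopy image of cell morphology used as background control.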 The conditions noted are these: primary human endothelial cells (HUVEC). In outline: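 Human umbilical vein endothelial cell morphology was inspected by light microscopy 24 h after chemical dosing; scored bidirectionally relative to DMSO.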
Read-out in assay [5]: Pselectin, SELP (gene 6403)
In words: BSK_4H_Pselectin: BioMAP Diversity Plus: 4H Assay for Pselectin Biomarker Activity (AID 2283026). To be noted: primary human endothelial cells (HUVEC); actives raise or lower the signal. A digest of the protocol:
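Primary human umbilical vein endothelial cells were treated 24 h, and cell-surface P-selectin was then quantified by ELISA. Bidirectional fit versus DMSO; cytotoxicity checked in parallel cultures by SRB total-protein staining.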

Assay [6] in a line: BSK_4H_SRB: Viability Assessment in the BioMAP Diversity Plus: 4H Assay (AID 2283027).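 Further: cells exposed to compound for 24 h before staining.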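 On AC50: curves fitted both ways versus DMSO so AC50 may be loss or gain.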 To be noted: primary human endothelial cells (HUVEC). In outline:
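Human umbilical vein endothelial cells were dosed with chemical and, after 24 h, fixed with 10% TCA, stained with 0.1% sulforhodamine B, and read at 560 nm to give total protein as a cytotoxicity measure. Bidirectional fitting relative to DMSO control.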

The nature of assay [7]: BSK_BE3C_SRB: Viability Assessment in the BioMAP Diversity Plus: BE3C Assay (AID 2283028).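 On AC50: fitted both ways so AC50 may mark signal gain or loss versus DMSO.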 The conditions noted are these: primary human bronchial epithelial cells. A digest of the protocol:
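Human bronchial epithelial primary cells in confluent culture, 24 h after chemical dosing; total protein by 0.1% SRB staining after 10% TCA fixation, read at 560 nm. Bidirectional fitting versus DMSO baseline.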

Read-out in assay [8]: Thrombomodulin, THBD (gene 7056)
As to the kind of experiment: BSK_3C_Thrombomodulin: BioMAP Diversity Plus: 3C Assay for Thrombomodulin Biomarker Activity (AID 2283029). To be noted: primary human endothelial cells (HUVEC); actives raise or lower the signal. A digest of the protocol:
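Human umbilical vein endothelial cells were exposed to chemicals for 24 h; cell-surface thrombomodulin quantified by ELISA, with bidirectional fitting against DMSO baseline.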

Read-out in assay [9]: Urokinase-type plasminogen activator receptor (uPAR), PLAUR (gene 5329)
As to the kind of experiment: BSK_4H_uPAR: BioMAP Diversity Plus: 4H Assay for Urokinase-type plasminogen activator receptor (uPAR) Biomarker Activity (AID 2283030). To be noted: primary human endothelial cells (HUVEC); actives raise or lower the signal. In outline: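 Human umbilical vein endothelial cells in the 4H system, 24 h after chemical dosing. Cell-surface uPAR measured by ELISA, fitted in both directions versus DMSO; cytotoxicity checked by SRB total protein in parallel cultures.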

Read-out in assay [10]: Vascular endothelial growth factor receptor 2 (Homo sapiens) (UniProt P35968)
As to the kind of experiment: BSK_4H_VEGFRII: BioMAP Diversity Plus: 4H Assay for Vascular endothelial growth factor receptor 2 (VEGFR2) Biomarker Activity (AID 2283031). To be noted: primary human endothelial cells (HUVEC); actives raise or lower the signal. In outline: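 Primary human umbilical vein endothelial cells (4H system), 24 h exposure; cell-surface VEGFR2 measured by ELISA. Bidirectional fitting versus DMSO; cytotoxicity checked in parallel by SRB total-protein staining.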

Each structure is given as a SMILES string. “And” between values parts separate entries of the source, which are not always exact repeats. Identical values can stand only once. Inconclusive results are not listed. Some structures have more than one record in an assay (separate samples or runs), and their calls can disagree. The source made the active and inactive calls. How the source made its calls, unless noted: active means hit-call score of the fitted dose curve at least 0.9, where 1 is the maximum; inactive means score below 0.9.

human Vitamin D Receptor (VDR), VDR (gene 7421), sequence (P11473 whole entry, looked up, the tested form may be a part): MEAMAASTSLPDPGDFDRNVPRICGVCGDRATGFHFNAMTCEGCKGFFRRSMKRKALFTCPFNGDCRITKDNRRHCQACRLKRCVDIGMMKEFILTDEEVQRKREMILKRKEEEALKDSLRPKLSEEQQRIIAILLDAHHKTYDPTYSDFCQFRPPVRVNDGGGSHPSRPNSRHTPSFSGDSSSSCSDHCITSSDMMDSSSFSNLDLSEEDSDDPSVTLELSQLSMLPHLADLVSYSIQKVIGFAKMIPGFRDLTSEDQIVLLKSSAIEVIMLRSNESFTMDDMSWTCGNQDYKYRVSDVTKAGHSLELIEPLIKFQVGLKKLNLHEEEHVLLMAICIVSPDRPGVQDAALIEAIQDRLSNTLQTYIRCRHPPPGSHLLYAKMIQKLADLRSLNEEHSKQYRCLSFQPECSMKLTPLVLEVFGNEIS

Turning to `CCCCCCCCCCCCCOP(=O)(O)O`, the outcome in assay [1] was inactive.
In the case of `CCCCCCCCCCOC(C)=O`, the compound was called inactive in assay [1].
Regarding `O=S(=O)(Oc1ccc(Cl)cc1Cl)c1ccccc1`, the result in [1] was inactive.
`CCCCCC(C)O` (stereo unspecified): the compound was called inactive in assay [1].
The same measure, in the same setting: next, `CCOC(=O)[C@H](C)O`: “inactive”.
In the case of `CCOC(=O)CC`, the outcome in [1] was inactive.
Turning to `CCCCCCCCCCC=CC#N`, the result in [1] was inactive.
Take `CCCCCCCCCCc1ccccc1`: the outcome in assay [1] was inactive.
For `CCCNC(=O)NS(=O)(=O)c1ccc(Cl)cc1`, in [1], the call was inactive.
For the compound `C/C=C\C/C=C/CCCCCCCCOC(C)=O`, the compound was called inactive in assay [1], in [2], in assay [3], in [4], in assay [7] and in assay [8]. The result in assay [9] and in assay [10] was inactive. Also, the values for the AC50 in assay [5] and in [6] were 20 µM (active) and 12.7 µM (active), respectively.
As for `O=C1CCCN1CCO`, the compound was called inactive in [1], in assay [2], in assay [3], in assay [5], in [6] and in assay [7]. Besides, the outcome in [8], in assay [9] and in [10] was inactive.
On to `c1ccc(-c2ccccn2)nc1`, for which the compound was called inactive in assay [1], in [2], in [3], in [4], in assay [5] and in assay [6]. For the same compound, the outcome in assay [7], in assay [8], in assay [9] and in assay [10] was inactive.
In the case of `O=C(Cl)c1cc(C(=O)Cl)cc(C(=O)Cl)c1`, the AC50 is 20 µM (active) in assay [2]; 20 µM (active) in assay [3]; 12.5 µM (active) in [4]; 11.6 µM (active) in assay [5]; 26.8 µM (active) in assay [6]; 29.1 µM (active) in [7]. Also, the concentration at half-maximal activity (AC50) in [9] was 20 µM (active). The result in assay [8] and in assay [10] was inactive.
Take `CC(C)C(=O)C(C)C`: the result in assay [2], in assay [3], in [4], in assay [5], in [6] and in assay [7] was inactive. Also, the outcome in assay [8], in assay [9] and in assay [10] was inactive.
Regarding `CCOC(=O)c1ccccc1C(=C1C=C(Br)C(=O)C(Br)=C1)c1cc(Br)c(O)c(Br)c1`, the AC50 is 21.7 µM (active) and 23.7 µM (active) in assay [2]; 21.9 µM (active) and 19.8 µM (active) in [5]; 19.1 µM (active) and 20.3 µM (active) in [6]; 12.5 µM (active) in assay [7]; 18.5 µM (active) and 19.2 µM (active) in assay [8]; 15.6 µM (active) and 15.8 µM (active) in assay [9]. The outcome in [3], in assay [7] and in [10] was inactive.
Consider `c1ccc2c(c1)ccc1cc3c(ccc4ccccc43)cc12`, for which the outcome in [2], in assay [4], in [5], in assay [6], in assay [7] and in assay [8] was inactive. Also, the outcome in assay [9] and in assay [10] was inactive. Also, the AC50 in assay [3] is 0.015 µM (active); in [4], 35.7 µM (active); in assay [9] it was 0.267 µM (active).

As a reminder, the AC50 is the midpoint of the concentration-response curve, whichever way the signal moves.
